Read-out in test [1]: Interleukin 17F (IL17F), IL17F (gene 112744)
The experiment in a line: BSK_BT_xIL17F: BioMAP Diversity Plus: BT Assay for Interleukin 17F (IL17F) Biomarker Activity (AID 2284243). Conditions: primary human B cells with PBMC. The gist of the method: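 B cell/PBMC co-culture (human primary), 24 h compound exposure; sIL-17F by Luminex xMAP; gain-of-signal fit vs DMSO baseline.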

Read-out in test [2]: Interleukin 2 (IL2), IL2 (gene 3558)
The experiment in a line: BSK_BT_xIL2: BioMAP Diversity Plus: BT Assay for Interleukin 2 (IL2) Biomarker Activity (AID 2284245). Conditions: primary human B cells with PBMC. The gist of the method: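 Co-cultures of primary human B cells and PBMC are treated with chemical and sampled at 24 h. IL-2 secretion is quantified by Luminex xMAP, with DMSO-treated wells as baseline.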

Read-out in test [3]: Basic fibroblast growth factor (bFGF), FGF2 (gene 2247)
In words: BSK_MyoF_bFGF: BioMAP Diversity Plus: MyoF Assay for Basic fibroblast growth factor (bFGF) Biomarker Activity (AID 2284246). Conditions: primary human lung fibroblasts. The gist of the method: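 Fibroblasts from human lung, 24 h dosing. bFGF by ELISA; gain of signal over DMSO.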

Read-out in test [4]: Collagen IV, COL4A1 (gene 1282)
The experiment in a line: BSK_MyoF_CollagenIV: BioMAP Diversity Plus: MyoF Assay for Collagen IV Biomarker Activity (AID 2284247). Conditions: primary human lung fibroblasts. The gist of the method: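 Lung fibroblasts (human primary) treated with chemicals were assayed after 24 h for Collagen IV using an ELISA, with DMSO serving as negative control and baseline for a positive-direction fit.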

Read-out in test [5]: Monokine induced gamma interferon (MIG), CXCL9 (gene 4283)
In words: BSK_KF3CT_MIG: BioMAP Diversity Plus: KF3CT Assay for Monokine induced gamma interferon (MIG) Biomarker Activity (AID 2284248). The following applies: primary human keratinocytes with fibroblasts. The gist of the method:
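Human keratinocyte plus foreskin fibroblast primary co-culture dosed with test chemical for 24 h; MIG level measured by ELISA and fitted in the positive direction against DMSO as baseline.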

Read-out in test [6]: Vascular cell adhesion molecule 1 (VCAM1), VCAM1 (gene 7412)
In words: BSK_BF4T_VCAM1: BioMAP Diversity Plus: BF4T Assay for Vascular cell adhesion molecule 1 (VCAM1) Biomarker Activity (AID 2284249). The following applies: primary human bronchial epithelial cells with fibroblasts. The gist of the method: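 Cell-surface VCAM-1 quantified by ELISA after 24 h chemical exposure of human bronchial epithelial/dermal fibroblast co-cultures, with SRB staining in parallel wells for cytotoxicity; DMSO baseline, positive-direction fitting.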

Read-out in test [7]: Collagen I, COL1A1 (gene 1277)
The experiment in a line: BSK_hDFCGF_CollagenI: BioMAP Diversity Plus: hDFCGF Assay for Collagen I Biomarker Activity (AID 2284250). Conditions: primary human foreskin fibroblasts. The gist of the method: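 Readout: Collagen I by ELISA after 24 h compound treatment of primary human foreskin fibroblasts. Endpoint analysed for increases relative to DMSO; total protein by SRB in parallel wells flagged cytotoxicity.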

Read-out in test [8]: Interferon-inducible T-cell alpha chemoattractant (ITAC), CXCL11 (gene 6373)
The experiment in a line: BSK_hDFCGF_ITAC: BioMAP Diversity Plus: hDFCGF Assay for Interferon-inducible T-cell alpha chemoattractant (ITAC) Biomarker Activity (AID 2284251). The following applies: primary human foreskin fibroblasts. The gist of the method: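 I-TAC levels were read by ELISA on human dermal foreskin fibroblast primary cultures 24 h after dosing, analysed against DMSO in the positive direction. Cytotoxicity was assessed alongside by sulforhodamine B total-protein staining.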

Read-out in test [9]: Plasminogen activator inhibitor-1 (PAI1), SERPINE1 (gene 5054)
In words: BSK_KF3CT_PAI1: BioMAP Diversity Plus: KF3CT Assay for Plasminogen activator inhibitor-1 (PAI1) Biomarker Activity (AID 2284252). Conditions: primary human keratinocytes with fibroblasts. The gist of the method:
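In this co-culture of primary human keratinocytes and foreskin fibroblasts, PAI-1 was measured by ELISA at 24 h and fitted upward from DMSO.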

Several values for one entry are separate records, joined by “and”; a condition that tells them apart may be missing. Equal entries are not always repeated. Where a structure was tested more than once in an assay, its records may differ in their call. Activity calls are given as the source filed them. Rule for the calls: active = hit-call score of the fitted dose curve at least 0.9, where 1 is the maximum; inactive = score below 0.9.

For orientation: AC50 means the midpoint of the concentration-response curve, whichever way the signal moves.

With `C=CC(F)(F)C(F)(F)C(F)(F)C(F)(F)C(F)(F)C(F)(F)C(F)(F)C(F)(F)F`, the outcome in [1], in test [2], in test [3], in test [4], in test [5] and in test [6] was inactive. Further, the result in test [7], in test [8] and in test [9] was inactive.
As for `OCCCC(F)(F)C(F)(F)C(F)(F)F`, the result in test [1], in test [2], in [3], in test [4], in [5] and in [6] was inactive. In addition, the outcome in test [7], in test [8] and in [9] was inactive.
With `CCc1c(Br)c(Br)c(Br)c(Br)c1Br`, the result in test [1], in test [2], in test [3] and in [4] was inactive.
As to `CCCCC(CC)COP(=O)(O)OCC(CC)CCCC` (stereo not drawn), the result in test [5] and in test [7] was inactive. Also, the AC50 is 20 µM (active) in test [7]; 29.7 µM (active) and 20 µM (active) in test [8]; 31.1 µM (active) and 26.6 µM (active) in test [9].
As to `FC(F)(F)C(F)(F)C(F)(F)C(F)(F)C(F)(F)C(F)(F)C(F)(F)C(F)(F)F`, the outcome in test [1], in [2], in test [3], in test [4], in test [5] and in [6] was inactive. Also, the outcome in [7], in [8] and in [9] was inactive.
In the case of `O=C(O)C=C(C(F)(F)F)C(F)(F)F`, the AC50 in [1] was 10.4 µM (active) and 8.84 µM (active); in test [2], 10.1 µM (active) and 5.58 µM (active). For the same molecule, the outcome in [3], in [4], in test [5], in test [6], in [7] and in test [8] was inactive. The outcome in test [9] was inactive.
For `C=C(C)C(=O)OCC(F)(F)C(F)(F)C(F)(F)C(F)(F)C(F)(F)C(F)(F)C(F)(F)F`, the result in test [1], in test [2], in test [3], in test [4], in test [5] and in test [6] was inactive. Besides, the outcome in test [7], in test [8] and in test [9] was inactive.
In the case of `OCC(F)(F)C(F)(F)C(F)(F)C(F)(F)C(F)(F)C(F)F`, the outcome in [1], in [2], in test [3], in test [4], in test [5] and in [6] was inactive. For the same molecule, the result in test [7], in test [8] and in [9] was inactive.
`C=CC(=O)OCC(F)(F)C(F)(F)C(F)(F)C(F)(F)C(F)(F)C(F)(F)C(F)(F)F`: in test [1], the AC50 was 6.72 µM (active) and 18.4 µM (active). The result in [2], in test [3], in test [4], in test [5], in test [6] and in [7] was inactive. Besides, the outcome in test [8] and in test [9] was inactive.
Consider `FC(F)(F)C(F)(F)CNCC(F)(F)C(F)(F)F`, for which the result in [1], in test [2], in test [3], in test [4], in [5] and in test [6] was inactive. Besides, the outcome in [7], in [8] and in test [9] was inactive.
Turning to `O=C(O)C(F)(F)C(F)(F)OC(F)(F)F`, the result in test [1], in test [2], in test [3], in test [4], in test [5] and in test [6] was inactive. Moreover, the outcome in [7], in [8] and in test [9] was inactive.
With `C=C(C)C(=O)OCCC(F)(F)C(F)(F)C(F)(F)C(F)(F)C(F)(C(F)(F)F)C(F)(F)F`, the result in test [1], in test [2], in test [3], in test [4], in test [5] and in test [6] was inactive. Further, the outcome in test [7], in test [8] and in [9] was inactive.
In the case of `O=S(=O)(O)C(F)(F)C(F)(F)C(F)(F)C(F)(F)C(F)(F)C(F)(F)C(F)(F)F`, the outcome in test [1], in [2], in test [3], in test [4], in [5] and in test [6] was inactive. Further, the outcome in test [7], in test [8] and in test [9] was inactive.
For the molecule `CCO[Si](CCC(F)(F)C(F)(F)C(F)(F)C(F)(F)C(F)(F)C(F)(F)F)(OCC)OCC`, the result in test [1], in test [2], in [3], in [4], in [5] and in test [6] was inactive. Further, the outcome in test [7], in test [8] and in test [9] was inactive.
As to `FC(F)(F)C(F)(F)C(F)(F)C(F)(F)C(F)(F)CCI`, the outcome in [1], in test [2], in test [3], in test [4], in test [5] and in test [6] was inactive. Also, the outcome in test [7] and in [9] was inactive. The AC50 in test [8] is 30 µM (active) and 40.9 µM (active).
On to `C=CC(=O)OCC(F)(F)C(F)(F)C(F)(F)C(F)(F)COC(=O)C=C`, for which the AC50 was 4.17 µM (active) and 2.81 µM (active) in test [1]; 11.2 µM (active) and 9.62 µM (active) in [2]; 18.2 µM (active) and 14.5 µM (active) in test [3]; 12.4 µM (active) and 14.3 µM (active) in test [4]; 21.5 µM (active) and 29.6 µM (active) in test [5]; 7.96 µM (active) and 10.9 µM (active) in [6]. The AC50 was 6.61 µM (active) and 5.23 µM (active) in test [8]; 23.3 µM (active) and 43 µM (active) in [9]. Besides, the outcome in test [7] was inactive.
On to `CCCCCCCCCCCCCCCC[N+](C)(C)Cc1ccccc1`, for which the AC50 was 2.96 µM (active) in test [1], 2.01 µM (active) in test [2], 2.02 µM (active) in test [3] and 3.21 µM (active) in test [4].
For the molecule `FC(F)(F)C(F)(F)C(F)(F)C(F)(F)C(F)(F)C(F)(F)C(F)(F)Br`, the outcome in test [1], in [2], in test [3], in [4], in test [5] and in test [6] was inactive. The outcome in [7], in test [8] and in test [9] was inactive.

(Values after PubChem BioAssay (EPA / NIEHS).)
